Assay results from the supplement of paper PMC3334620.
In all, about 33,000 sequences were measured (“E-score (-0.5 to 0.5)”: median about -0.016, highest 2% from about 0.32 on). The sample holds the highest values, similar sequences and a random draw of the others, so the mix is not that of the screen.

target: T1, Stp1 (UniProt B3LFK1); test: PBM E-score (8-mer binding enrichment) (E-score (-0.5 to 0.5)); higher = stronger / more preferred TF binding; conditions: protein concentration: 200 nM; construct: GST-full length
T1 sequence: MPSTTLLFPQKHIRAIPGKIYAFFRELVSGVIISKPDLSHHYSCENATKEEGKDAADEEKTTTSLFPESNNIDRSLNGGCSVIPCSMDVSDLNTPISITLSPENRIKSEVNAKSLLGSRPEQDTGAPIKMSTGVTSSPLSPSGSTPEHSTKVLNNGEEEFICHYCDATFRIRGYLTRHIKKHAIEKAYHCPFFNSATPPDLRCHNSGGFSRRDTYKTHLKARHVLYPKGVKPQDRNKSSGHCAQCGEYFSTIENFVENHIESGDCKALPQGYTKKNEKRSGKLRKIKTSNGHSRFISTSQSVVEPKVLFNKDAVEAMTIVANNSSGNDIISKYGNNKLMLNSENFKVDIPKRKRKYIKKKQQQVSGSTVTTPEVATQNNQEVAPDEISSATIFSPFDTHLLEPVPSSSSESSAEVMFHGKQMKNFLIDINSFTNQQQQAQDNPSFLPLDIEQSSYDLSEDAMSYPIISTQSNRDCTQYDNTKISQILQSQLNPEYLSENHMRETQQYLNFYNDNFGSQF
Description: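 Universal 'all 10-mer' protein binding microarrays (Agilent AMADID 015681) probed with GST-tagged S. cerevisiae TFs (full-length or DBD) made by in vitro transcription/translation (PURExpress), about 100-200 nM. Bound TF was detected with fluorescent anti-GST. Each ungapped 8-mer (which stands for itself and its reverse complement) is scored by the PBM enrichment score (E-score), a modified Wilcoxon-Mann-Whitney statistic from -0.5 to +0.5, computed with the Universal PBM Analysis Suite. Scale: above 0.35 generally sequence-specific binding.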

Sequence | PBM E-score
AACGGCCT | 0.151
CACGCCGG | -0.0191
CGGCTTAA | 0.318
ATATCGAG | 0.123
AGTATAGG | -0.0433
CAGCTAAC | -0.171
AGGCGCAG | 0.188
AGGGCATA | 0.128
ACGGCAGT | 0.403
TGGCTCAA | 0.00085
AACTAACC | 0.117
AAGCCGTA | 0.398
AAAACGCG | 0.251
GGCATCCC | -0.0465
GTACGGGA | 0.0383
AACGAGAC | -0.0773
GAAAGGCC | 0.272
CTCGCGGA | -0.0275
CATAATGC | 0.0509
AAAGCACT | -0.0405
CTCTACCA | -0.0433
GACGCGCC | 0.348
CAACGCCA | 0.0795
CAGCCGCC | 0.0812
GCGATGTA | 0.16

Sequence | PBM E-score
CCGCGGCA | 0.441
GAAAGACC | -0.321
ATACTGGC | -0.284
AGATGCAA | -0.0126
AAGTCCCG | -0.145
AGTATATG | -0.0746
TACAGAAA | 0.212
CCCGCTTA | 0.0273
CTCGGCAG | 0.117
ATCCGTAG | 0.112
ACGTGTTA | 0.116
CCGAGGCC | -0.22
ATCATAAC | 0.161
CCGTGCCC | 0.365
CGCCTTCC | 0.206
CTTTTAGA | 0.0884
CGCCGTGA | 0.376
CAGTGCCC | 0.108
ACCGGCTC | -0.0667
CGTCAGAG | -0.0954
TGGGACAA | -0.23
GAGTAGAC | 0.0184
GATGGCGC | 0.145
CCGGCATC | -0.0881
AAACGGCC | 0.368

Sequence | PBM E-score
ACCGCCGC | 0.389
TACTGTGA | -0.14
AGTGCCTC | 0.347
CCGAACGA | -0.0055
CACGCCTC | 0.205
AGCGGGGC | 0.0451
ATGGCGTG | 0.102
CTGCACCA | -0.199
CTGATGCC | 0.187
CCAAGCCC | -0.241
AACACTCT | 0.00778
CCGTATAA | 0.341
ACTTTTTA | 0.157
GCCGCGCC | 0.46
AGCCCTGC | 0.0478
TCATGGCA | -0.00249
CGGCGGTA | 0.335
ACTGTCCT | -0.097
ACCGCCAT | 0.0869
GCAGCGCC | 0.33
ATTTATTA | 0.324
AACGGCTC | 0.407
AGGAGGAT | -0.107
CCGACTTA | 0.0516
TAACAGCA | 0.174

Sequence | PBM E-score
ACTATTCC | 0.0191
GAATTCTC | 0.0702
ATCGCCGC | 0.45
TCGGCACA | 0.135
ACGAGCCT | -0.0868
CGGCAACA | 0.368
CCGTACAA | 0.35
AGTTCAAT | -0.0607
AGTGGCAA | 0.162
AGCAGGCA | -0.0398
CTAGGTCC | -0.102
CGCCTCAG | 0.289
AGGCGCCG | 0.462
ATGGGAAC | -0.132
ACCGCGGA | -0.0118
GCCATGCC | 0.324
AAGTCTCG | -0.199
CGATCAGA | -0.053
CAGCGGCC | -0.111
AGACGCCA | 0.00574
CCGCGTCA | 0.214
AGTTTATA | 0.153
ATGTTACA | 0.182
ACTGCGGG | -0.153
ACCAGGCT | -0.326

Sequence | PBM E-score
CGGCAAAG | 0.264
ACGGCACG | 0.484
GGGCATTA | 0.139
AACACGGC | 0.449
AAAGCGGC | 0.366
GAGAGCCC | -0.302
GAGCGGCA | 0.44
AACCCACT | 0.00826
CACGAGGG | -0.253
ACAAACGG | 0.352
CCATTGCC | 0.0367
AGTCGCCA | -0.199
GGTATCCA | 0.0649
ACGTGCCT | 0.278
GATGCGGA | 0.104
AGCAGGCT | -0.098
CATGATCG | -0.0196
AAGCCGGG | -0.211
CGCACCAC | 0.063
ACCACTAT | -0.127
CGGGCACG | 0.139
CTTGCTCC | -0.0209
CGTTGCTC | 0.0478
ACAACTAT | 0.0651
ACCGTCTA | -0.0765

Sequence | PBM E-score
GCCTAGCC | 0.0204
AGGCAGAG | -0.00743
GGGGCAAC | -0.107
ACGCCGTA | 0.471
CGGCATAA | 0.358
CGCCTCAC | 0.395
CCGTATCG | 0.215
ACACGGCG | 0.488
AGGCGATA | 0.0637
AGGCCTTC | -0.188
AGGCGGGG | 0.023
CAAGTCGG | -0.0998
AAGGACCG | -0.117
GCTCAACA | 0.00726
CCCTGATC | -0.255
TACGGCCA | 0.214
AATTCTCC | 0.0125
CAAGGCGA | 0.194
GCCTCTCC | 0.0401
GCCTCGAC | 0.0115
GCTCTCGA | -0.144
ACGGCTAT | 0.349
CGCCTCGA | 0.205
CTTATAAA | 0.115
GTAGATGA | 0.0463

Sequence | PBM E-score
GTCTGTCA | -0.00712
ATTGTGCC | 0.322
CCAAGACA | -0.137
GAGGGTAC | -0.22
GAGGCACA | 0.332
GAAGTGAC | -0.0146
AGGGCGGC | 0.14
TCCGTAAA | 0.0695
AAATGCCC | -0.108
CAAGGCGG | 0.101
GGGGCCCC | -0.2
CACCCTAG | -0.172
CCTCGGCA | 0.282
TAGCGGCA | 0.291
CCGGCGCA | 0.121
ATTCTCAC | 0.0144
ATGAGGAA | -0.0278
CCGGCTCG | -0.0179
GCGGCTCA | 0.461
TAAATCAA | 0.0833
CCAAGGCG | 0.341
CCAGAGAG | -0.245
GGAGGCAC | 0.148
